Source: PubChem BioAssay
The source made the active and inactive calls. Unless noted, no rule for the calls is given here.

Columns and labels:
[1] = HepG2 liver cancer cell viability effects, profiling panel, resazurin fluorescence, 24 h, PK04 Diversity Set (AID 1172); conditions: higher = more signal; also: test concentration not given here
[2] = basal S. cerevisiae growth modulation, no modifier, primary screen, OD600, strain BY4716, 24 h, basal condition (AID 1173); conditions: OD600, 24 h, higher = more signal, called active from +8 up or from −8 down
[3] = MM1S myeloma cell viability, profiling panel, resazurin fluorescence, basal, 24 h, PK04 Diversity Set (AID 1174); conditions: higher = more signal, called active from +8 up or from −8 down;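 also: MM1S multiple myeloma cell line; test concentration not given here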
[4] = target: Dihydroorotate dehydrogenase (quinone), mitochondrial (Plasmodium falciparum (isolate 3D7)) (UniProt Q08210); assay: PfDHODH enzyme inhibitors, primary screen, biochemical, C-terminal His tag, absorbance 600 nm (AID 1175); conditions: DCIP absorbance 600 nm, higher = more signal, called active from +8 up or from −8 down;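 also: recombinant parasite enzyme with a five histidine tag at its C terminus; test concentration not given here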
[5] = P. aeruginosa biofilm formation inhibitors, primary screen, strain PAO1, LB-PBS medium, absorbance 600 nm (AID 1176); also: test concentration not given here; conditions: P. aeruginosa PAO1 growth/biofilm, A600, 12 h; higher = more signal
[6] = S. cerevisiae RM11-1a growth modifiers, primary screen, strain RM11-1a, OD600, basal, 24 h (AID 1177); conditions: OD600, 24 h, higher = more signal, called active from +8 up or from −8 down;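 also: cultures grown under basal conditions with no added stressor; test concentration not given here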
[7] = E. coli acrAB mutant growth effects, primary screen, E. coli filamentation inducers, strain DRC39, OD650, 24 h (AID 1178); conditions: higher = more signal, called active from +8 up or from −8 down;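 also: growth measured as culture turbidity by optical density at 650 nm; test concentration not given here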
[8] = E. coli acrAB mutant growth effects, primary screen, E. coli filamentation inducers, strain DRC39, OD650, 48 h (AID 1179);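 also: screen aims at cell division blockers that make cells filament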; conditions: E. coli DRC39 delta-acrAB growth, higher = more signal, called active from +8 up or from −8 down
[9] = RPMI8226 myeloma cell viability, profiling panel, resazurin fluorescence, basal, 24 h, PK04 Diversity Set (AID 1180); conditions: higher = more signal;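 also: RPMI8826 multiple myeloma cell line at 5000 cells per well; test concentration not given here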
[10] = target: E3 ubiquitin-protein ligase XIAP (Homo sapiens) (UniProt P98170); assay: XIAP binders, primary screen, biophysical, small-molecule microarray, fluorescence 635 nm (AID 1181); conditions: small-molecule microarray binding, higher = more signal;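 also: score merges 667 nm emission and signal to noise over triplicate slides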
Chain of E3 ubiquitin-protein ligase XIAP (Homo sapiens) (P98170 whole entry, looked up): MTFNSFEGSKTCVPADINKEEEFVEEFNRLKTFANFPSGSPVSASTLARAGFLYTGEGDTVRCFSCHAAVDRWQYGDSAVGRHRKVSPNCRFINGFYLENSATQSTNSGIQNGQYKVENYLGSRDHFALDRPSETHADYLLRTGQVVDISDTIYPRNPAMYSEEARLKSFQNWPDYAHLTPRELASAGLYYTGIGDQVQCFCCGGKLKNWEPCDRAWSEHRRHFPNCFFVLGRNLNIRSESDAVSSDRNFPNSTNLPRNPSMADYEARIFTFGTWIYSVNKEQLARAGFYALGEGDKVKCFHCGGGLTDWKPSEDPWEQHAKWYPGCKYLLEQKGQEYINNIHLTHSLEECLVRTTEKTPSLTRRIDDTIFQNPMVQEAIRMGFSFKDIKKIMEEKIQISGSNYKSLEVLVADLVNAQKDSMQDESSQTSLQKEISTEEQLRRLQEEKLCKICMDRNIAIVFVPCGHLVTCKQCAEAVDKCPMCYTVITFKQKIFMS

Chain of Dihydroorotate dehydrogenase (quinone), mitochondrial (Plasmodium falciparum (isolate 3D7)) (Q08210 whole entry, looked up): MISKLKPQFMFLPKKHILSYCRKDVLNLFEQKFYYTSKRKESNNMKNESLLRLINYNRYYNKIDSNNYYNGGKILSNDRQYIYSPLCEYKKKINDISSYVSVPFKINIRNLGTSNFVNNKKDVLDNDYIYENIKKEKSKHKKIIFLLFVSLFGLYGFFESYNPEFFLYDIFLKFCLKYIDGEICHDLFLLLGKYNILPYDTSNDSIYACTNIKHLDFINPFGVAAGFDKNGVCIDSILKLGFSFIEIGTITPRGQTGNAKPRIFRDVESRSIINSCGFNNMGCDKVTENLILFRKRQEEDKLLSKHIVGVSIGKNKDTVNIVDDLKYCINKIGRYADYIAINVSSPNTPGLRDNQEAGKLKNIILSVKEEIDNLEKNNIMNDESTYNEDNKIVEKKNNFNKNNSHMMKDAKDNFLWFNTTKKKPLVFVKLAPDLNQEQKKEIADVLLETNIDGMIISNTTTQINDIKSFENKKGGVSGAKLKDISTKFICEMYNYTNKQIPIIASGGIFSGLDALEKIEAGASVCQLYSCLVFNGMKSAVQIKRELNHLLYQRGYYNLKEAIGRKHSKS

Row | SMILES | z-score [1] | z-score [2] | z-score [3] | composite z-score [4] | z-score [5] | z-score [6] | z-score [7] | z-score [8] | z-score [9] | composite z-score [10]
1 | C=CC[C@@]1(C(=O)NCC(O)CO)N=C(c2ccc(OCCCO)cc2)O[C@@H]1c1ccccc1 (stereo not given in full) | 0.483 | -2.05 (inactive) | 0.552 (inactive) | 0.358 (inactive) | -0.223 (inactive) | -0.108 (inactive) | 2.08 (inactive) | 0.196 (inactive) | 0.934 | -0.0374
2 | O=C1N(Cc2ccccc2)c2ccccc2[C@H]2OC(c3ccc(OCCCO)cc3)=N[C@@]12CCS(=O)(=O)c1ccccc1 | -0.362 | 1.21 (inactive) | -0.56 (inactive) | 0.876 (inactive) | 1.47 (inactive) | 2.68 (inactive) | 0.244 (inactive) | -0.939 (inactive) | -0.509 | 0.12
3 | O=C1C[C@@](C(=O)O)(c2ccc([N+](=O)[O-])cc2)[C@@H](c2ccc(CO)cc2)N1CC12CC3CC(CC(C3)C1)C2 | -0.246 | -0.418 (inactive) | -0.646 (inactive) | -3.13 (inactive) | 0.692 (inactive) | 1.08 (inactive) | 0.667 (inactive) | 0.507 (inactive) | -0.474 | -0.234
4 | CCCC=C(CCC)[C@@H](NC(=O)Cc1ccccc1)c1ccc(C(=O)OC)cc1 | -0.704 | 0.951 (inactive) | -1.14 (inactive) | -0.831 (inactive) | 0.964 (inactive) | 1.49 (inactive) | 0.276 (inactive) | 0.543 (inactive) | -0.702 | 0.11
5 | CC(C)N1C(=O)c2ccccc2[C@](C)(C(=O)O)[C@@H]1c1ccc(CO)cc1 | 0.536 | -0.942 (inactive) | -0.0713 (inactive) | -0.218 (inactive) | 0.332 (inactive) | 0.595 (inactive) | 0.0212 (inactive) | 0.421 (inactive) | 0.125 | 0.0767
6 | COC(=O)[C@@]1(Cc2ccc(OC)cc2)[C@H]2c3cc(C(=O)N4CCCC4)n(Cc4ccc(C)o4)c3C[C@H]2CN1C(=O)c1ccccc1 | -6.47 | -8.36 (active) | -9.97 (active) | -1.53 (inactive) | 0.411 (inactive) | -1.57 (inactive) | 0.0254 (inactive) | -0.726 (inactive) | -7.27 | 0.402
7 | CN(C)CCCNC(=O)[C@@]1(Cc2ccccc2I)c2ccccc2C(=O)N(Cc2ccccc2Cl)[C@H]1c1ccc(CO)cc1 | -6.48 | -7.72 (inactive) | -8.82 (active) | -0.205 (inactive) | -0.233 (inactive) | -0.0889 (inactive) | -0.268 (inactive) | -1.26 (inactive) | -6.59 | 0.166
8 | CC1CC/C=C\[C@H]2OC34C=CCN(c5ccc(Cl)cc5)C(=O)[C@H]3N(C(CO)C(C)C)C(=O)[C@]4(C)C2C(=O)O1 (stereo not given in full) | -0.328 | -0.432 (inactive) | 0.0849 (inactive) | -2.37 (inactive) | 0.109 (inactive) | -0.245 (inactive) | -0.163 (inactive) | 0.129 (inactive) | 0.399 | 0.0808
9 | O=C(C=C(CC(O)c1cccc(Cl)c1)OCCF)OCCF (stereo not given) | -0.0453 | -1.47 (inactive) | 0.0592 (inactive) | -2.48 (inactive) | -0.777 (inactive) | -1.33 (inactive) | -0.0441 (inactive) | 1.04 (inactive) | 0.335 | 0.237
10 | CCC[C@@H]1C[C@@]1(CCC)[C@@H](NC(=O)c1ccco1)c1ccc(Cl)cc1 | 1.6 | 0.614 (inactive) | 0.254 (inactive) | -0.152 (inactive) | 0.439 (inactive) | 0.288 (inactive) | -0.195 (inactive) | 0.105 (inactive) | -1.67 | -0.683
11 | C=CC[C@]1(C(=O)N(C)C)N=C(c2ccc(OCCCO)cc2)O[C@H]1c1ccccc1 | 0.549 | -2.54 (inactive) | 0.911 (inactive) | -0.588 (inactive) | -0.484 (inactive) | -0.689 (inactive) | 1.23 (inactive) | 0.771 (inactive) | 0.586 | 0.133
12 | COCCOC(=O)N1C(=O)[C@@]2(c3cc(C#CC4(O)CCCCCC4)ccc31)[C@H](C(=O)N1CCN(c3ncccn3)CC1)[C@H]1C(=O)O[C@H](c3ccccc3)[C@H](c3ccccc3)N1[C@@H]2c1ccc(O)cc1 | -0.597 | 1.04 (inactive) | -0.0906 (inactive) | 0.59 (inactive) | 0.545 (inactive) | 2.1 (inactive) | -0.19 (inactive) | 0.37 (inactive) | 0.74 | -0.177
13 | CN(C)C(=O)[C@@]1(CCC(=O)OC(C)(C)C)N=C(c2ccc(OCCCO)cc2)O[C@H]1c1ccccc1N=[N+]=[N-] | 0.506 | 0.314 (inactive) | -1.36 (inactive) | 0.645 (inactive) | 1.35 (inactive) | 1.98 (inactive) | 0.306 (inactive) | -0.264 (inactive) | -0.839 | 0.0428
14 | CC(C)CN1C(=O)[C@@]2(Cc3ccccc31)c1ccccc1C(=O)N(Cc1ccccc1)[C@H]2c1ccc(CO)cc1 | -0.436 | 0.145 (inactive) | -0.765 (inactive) | -2.4 (inactive) | 0.745 (inactive) | -0.286 (inactive) | 0.109 (inactive) | -0.663 (inactive) | -0.904 | -0.25
15 | Cc1ccc(F)cc1S(=O)(=O)N[C@@H]1CCN(C(=O)c2ccc(OC(C)C)cc2)C1 | 0.157 | -2.17 (inactive) | 0.554 (inactive) | -0.431 (inactive) | -0.165 (inactive) | -0.455 (inactive) | 1.16 (inactive) | 0.427 (inactive) | 0.339 | 0.0336
16 | COC(=O)c1ccc(OC)c(/C=C\CC(CCc2ccccc2)OC(C)=O)c1 (stereo not given) | -0.928 | -0.527 (inactive) | -0.0834 (inactive) | -0.162 (inactive) | -0.131 (inactive) | -0.424 (inactive) | 0.0214 (inactive) | -0.238 (inactive) | 0.271 | -0.253
17 | C=CCOC(=O)[C@@H]1[C@H]2C(=O)O[C@H](c3ccccc3)[C@H](c3ccccc3)N2[C@H](c2ccc(OCCOC(=O)[C@@H]3C[C@@H]4C(=O)N5CCC[C@H]5C(=O)N4[C@@H]3c3cccc(OCCO)c3)cc2)[C@@]12C(=O)Nc1ccc(I)cc12 | 0.586 | 1.53 (inactive) | 0.356 (inactive) | -0.652 (inactive) | 1.69 (inactive) | 2.07 (inactive) | 0.132 (inactive) | -0.63 (inactive) | 0.281 | -0.224
18 | CCOC(=O)C[C@H]1[C@H](OC(=O)Cc2ccc3c(c2)OCO3)[C@@H](NC(=O)c2ccccc2)c2cc(OCCCO)ccc2N1C(=O)c1ccccc1 | -0.688 | -0.271 (inactive) | 0.103 (inactive) | -1.11 (inactive) | 0.0885 (inactive) | 0.0859 (inactive) | 0.31 (inactive) | 0.676 (inactive) | -0.19 | -0.309
19 | COc1ccccc1CN1C(=O)c2ccccc2[C@](Cc2ccccc2I)(C(=O)NCCN2CCOCC2)[C@@H]1c1ccc(CO)cc1 | -2.07 | -0.261 (inactive) | -0.914 (inactive) | -1.1 (inactive) | 0.817 (inactive) | -0.897 (inactive) | 0.533 (inactive) | 0.908 (inactive) | -1.66 | -0.108
20 | C[C@@H]1ON(c2ccccc2)[C@H](c2ccccc2)[C@H]1C(=O)N1C(=O)OC[C@H]1Cc1ccccc1 | 1.07 | 0.534 (inactive) | 0.962 (inactive) | -0.255 (inactive) | 0.0238 (inactive) | 1.39 (inactive) | 0.884 (inactive) | 0.934 (inactive) | 0.852 | -0.1
21 | CC(C)N1CC=CC23O[C@@H]4C=CCOC(=O)[C@@H]4[C@H]2C(=O)N(CCCCCCO)[C@@H]3C1=O (stereo not given in full) | 0.821 | 0.562 (inactive) | -0.581 (inactive) | -1.07 (inactive) | 0.165 (inactive) | -0.21 (inactive) | 0.412 (inactive) | 0.24 (inactive) | 0.704 | 0.0342
22 | NC(=O)NCC#Cc1ccc2c(c1)[C@]1(C(=O)N2)[C@H](c2ccc(OCCO)cc2)N2[C@H](c3ccccc3)[C@H](c3ccccc3)OC(=O)[C@H]2[C@@H]1C(=O)N1CCN(c2ncccn2)CC1 | 0.21 | 1.04 (inactive) | 0.963 (inactive) | -0.858 (inactive) | 2.71 (inactive) | 2.58 (inactive) | 0.665 (inactive) | 0.773 (inactive) | 1.79 | -0.149
23 | CC(C)C(CO)N1C(=O)[C@@H]2[C@H]3C(=O)OCC=C[C@H]3OC23C=CCN(Cn2nnc4ccccc42)C(=O)[C@@H]13 (stereo not given in full) | 0.288 | 0.959 (inactive) | -0.281 (inactive) | 0.237 (inactive) | 0.894 (inactive) | 0.68 (inactive) | -0.497 (inactive) | -0.708 (inactive) | -0.0558 | 0.175
24 | CC(=O)NCCCC[C@@H]1NC(=O)[C@H]2C[C@@H](C(=O)NCCCCCN)[C@@H](c3cccc(OCCO)c3)N2C1=O | 0.382 | -1.74 (inactive) | 1.18 (inactive) | -0.613 (inactive) | 0.0904 (inactive) | -1.1 (inactive) | 1.03 (inactive) | 1.24 (inactive) | 1.5 | -0.02
25 | C=CCC(OC(C)=O)[C@@H]1[C@@H](N(Cc2cccc3ccccc23)C(=O)c2ccc(C)cc2)c2cc(OCCCO)ccc2N1C(=O)c1ccc2ccccc2c1 (stereo not given in full) | 0.924 | -0.0786 (inactive) | 1.27 (inactive) | -1.86 (inactive) | 0.101 (inactive) | -1.7 (inactive) | 1.24 (inactive) | 1.8 (inactive) | 1.04 | -0.152
